Measurements: ChEMBL document CHEMBL4513146, “CO-ADD screening of Karazin Kharkiv National University (Ukraine) compounds”
Results with a measured potency or affinity are listed apart.

Assays:
Staphylococcus aureus = conditions: Concentration 32 ug.mL-1;; ASSAY_TEST Inhibition of Bacterial Growth; detection method Absorption (OD600); MEDIA CAMHB; plate type 384well; NBS; CORNING #3640; time 18 hr
Escherichia coli = conditions: Concentration 32 ug.mL-1;; ASSAY_TEST Inhibition of Bacterial Growth; detection method Absorption (OD600); MEDIA CAMHB; plate type 384well; NBS; CORNING #3640; time 18 hr

Structure (SMILES)	Inhibition (Staphylococcus aureus)	Inhibition (Escherichia coli)
COc1ccccc1Cn1c(=O)c2sccc2n2c(=O)n(Cc3ccccc3)nc12	4.84%	-5.32%
COc1ccc(CNC(=O)Cn2nc3c(SCc4ccc(Cl)cc4)nccn3c2=O)cc1	-6.61%	-12.31%
COc1cccc(NC(=O)Cn2nc3c(Sc4ccccc4)nccn3c2=O)c1	6.76%	0.48%
COc1ccc(N2CCN(C(=O)Cn3nc4ccc(-c5ccccc5)nn4c3=O)CC2)cc1	15.35%	1.42%
Cc1ccc(-c2ccc3nn(CC(=O)NCc4ccc(Cl)cc4)c(=O)n3n2)cc1C	-0.74%	-5.52%
